Only some compounds are listed: those with a hit (about 17% of all), similar ones and a draw of the others.
TGFb SMAD3 inh: inhibitors of TGF-b signaling. HepG2 CAGA-GFP TGF-b/SMAD3 reporter, GFP fluorescence, 18 h; TGF-beta stimulated, 500 pg/mL final. Potency, µM (titrated, usually from 46.1 µM), inactives show top-dose activity, negative = inhibition, hits mostly inhibitors. AID 588855. 1.2% of 410,000 active; note: % is set by controls: 0 for no effect and ±100 for the full control effect; nearly all actives have a fitted effect of over 65% in size
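HEPG2 CAGA-GFP cells (1000/well, DMEM with 1% FBS) were pre-incubated 2 h at 37 degrees C, given compound by pin tool, then stimulated with TGF-beta at 500 pg/mL final for 18 h before per-cell GFP fluorescence imaging.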
ATXN2 expr inh: reduces ATXN2 reporter expression in HEK-293 cells; Potency, µM (doses to about 57 µM), inactives show at the highest dose activity change, negative = inhibition, most hits filed as inhibitors; AID 1745845; HEK-293 ATXN2-luciferase reporter, luminescence, 24 h; 0.72% of 360,000 active; note: % is set by controls: 0 for no effect and ±100 for the full control effect; nearly all actives have a fitted effect of over 55% in size
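qHTS (up to 57 uM final) was run with 24 h compound exposure of reporter cells at 37 °C. Each well was multiplexed: SteadyGlo luminescence measured ATXN2-luciferase expression after a fluorogenic Gly-Phe-AFC viability readout (25 uM final).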
TDP1 cell CPT: DT40-hTDP1 cell growth loss with CPT; chicken DT40 Tdp1-/-;hTDP1 cells + 20 nM CPT, ATP luminescence, 48 h; Potency, µM (series often up to 46.2 µM), inactives show at the highest dose activity change, negative = growth inhibition, most hits filed as inhibitors; 12% of 420,000 active; AID 686979; note: % is set by controls: 0 for no effect and ±100 for the full control effect; nearly all actives have a fitted effect of over 55% in size
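Cell growth measured by CellTiter-Glo luminescence after a minimum 48 h, 37 C compound exposure with 20 nM CPT in Tdp1-knockout DT40 cells stably expressing hTDP1, seeded 400/well; qHTS titration format.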
TDP1 cell noCPT: qHTS for Inhibitors of human tyrosyl-DNA phosphodiesterase 1 (TDP1): qHTS in cells in absence of CPT; DT40 Tdp1-/- hTDP1 cells, no CPT, ATP luminescence, 48 h; Potency, µM (top dose mostly 46.2 µM), inactives show top-dose activity change, negative = growth inhibition, hits mostly inhibitors; 15% of 420,000 active; note: % is set by controls: 0 for no effect and ±100 for the full control effect; nearly all actives have a fitted effect of over 55% in size
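DT40 Tdp1-/-;hTDP1 cells, no CPT (DMSO vehicle only), 400 cells/well; compounds pin-transferred; ≥48 hr, 37 °C; CellTiter-Glo 30 min RT dark, luminescence read.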
HepG2 tox: counter-screen for TGF-b inhibitors: cytotoxicity in HepG2 cells; 0.76% of 410,000 active; HepG2 CAGA-GFP viability, ATP luminescence, 18 h; Potency, µM (highest dose often 46.1 µM), inactives show at the top dose activity change, negative = cytotoxicity, usual class: cytotoxic; AID 588856
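CellTiter-Glo luminescence gave cytotoxicity after 18 hours at 37 degrees C. The cells were HepG2 CAGA-GFP in 1% FBS DMEM, stimulated with 500 pg/mL TGF-beta after compound addition. %Activity was normalised to no-cell wells (complete cell-killing) and DMSO (no toxicity), and curves were fitted and classified.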
ATXN viability: reduces viability in counter-screen for ATXN expression inhibitors; 0.49% of 400,000 active; Potency, µM (top dose mostly 56.7 µM), hits mostly cytotoxic; S2 cells (HEK-293 line with an ATXN2-luciferase reporter) viability, CellTiter-Fluor protease fluorescence, 24 h; note: nearly all actives have a fitted effect of over 40% in size
Numbers without * were called inactive; i = inactive; ? = inconclusive; / = no result given. Calls come from the whole dose curve; as a rule, active = well fitted curve in the direction sought with a large enough effect; inconclusive = small, poorly fitted or top-dose-only effect, or another doubt; inactive = no such curve, though single readings can be large; an effect the other way counts as inactive or inconclusive. Potency is the fitted concentration of half-maximal effect.

SMILES | TGFb SMAD3 inh | ATXN2 expr inh | TDP1 cell CPT | TDP1 cell noCPT | HepG2 tox | ATXN viability
COc1ccc(CNC(=O)C2CCCN(S(=O)(=O)c3ccc4c(c3)C(C)(C)C(=O)N4C)C2)cc1 (stereo unspecified) | 2.1% | 6.9% | -14.2% | ? | -21.6% | i
COc1ccc(Oc2c(OC)cc(NCc3ccc(CN)cc3)c3ncccc23)cc1 | -12.3% | / | ? | 25.9µM* | -0.9% | i
COc1cccc(-c2cc3nc4c(c(N5CCC6(CC5)OCCO6)n3n2)CCC4)c1 | 4.2% | -0.3% | 18.4µM* | 25.9µM* | 9.1% | i
COc1cccc(C(=O)N2CCC(N3CC(C)OC(C)C3)CC2)c1 (stereo unspecified) | 0.0% | -5.2% | 8.7% | 3.3% | 31.2% | i
Cc1ccc2oc(=O)c3cnn(CC(=O)Nc4cccc(C(F)(F)F)c4)c3c2c1 | 3.4% | / | 3.5% | -8.2% | 2.7% | /
CCOC(=O)c1cnc2ccccc2c1Nc1cc(C(=O)O)ccc1C | -19.1% | -29.0% | 6.6% | -12.6% | -8.7% | i
CC(=O)c1cn(CC(=O)Nc2cccc(C)c2C)c2ccccc12 | -14.7% | -5.8% | ? | 25.9µM* | -18.6% | i
O=C(NC(=S)Nc1ccccc1O)c1cncc(Br)c1 | -3.6% | 3.7% | ? | 23.1µM* | -34.8% | i
Cc1ccccc1-c1nnn(CC(=O)N(C)CC(=O)Nc2ccccc2C(F)(F)F)n1 | ? | -6.5% | -1.9% | -27.8% | -1.0% | i
COc1ccc(Nc2nnc(C)c(=O)[nH]2)c(OC)c1 | 6.1% | 12.6% | 1.4% | -9.3% | -38.6% | i
COC(=O)N1CCc2c(sc(NC(=O)C3COc4ccccc4O3)c2C(N)=O)C1 (stereo unspecified) | 15.6% | 53.4% | 14.6µM* | 16.4µM* | -1.3% | i
Oc1nc(Nc2ccccc2)sc1/C=C1\C=Nc2ccccc21 | ? | / | -26.0% | -29.9% | -22.3% | ?
C=CCN(c1ccccc1)S(=O)(=O)c1cccc(C(=O)Nc2ccc(N3CCOCC3)cc2)c1 | -4.7% | -30.7% | 9.2µM* | 2.59µM* | -2.6% | ?
O=C(/C=C/c1ccc([N+](=O)[O-])s1)N1CCCC1 | 11.2µM* | / | 20.6µM* | 10.3µM* | 20µM* | ?
CCSc1ncc(Cl)c(C(=O)Nc2nc3ccc(OC)cc3s2)n1 | 34.1% | 8.5% | -21.6% | -21.4% | -1.8% | i
CCOC(=O)c1cc(-c2ccccc2)n(CCC(=O)Nc2ccc(OC)c(Cl)c2)c1C | ? | / | 16.4µM* | 16.4µM* | -13.0% | /
Cc1cccc(NC(=O)c2c(C)oc3ncn(CC(C)C)c(=O)c23)n1 | -2.6% | 4.0% | 10.3µM* | 9.2µM* | -2.5% | i
CNc1cc(OC)c(C(=O)N[C@H]2CCN(Cc3ccccc3)[C@H]2C)cc1Cl | / | / | 10.6µM* | 11.9µM* | / | /
Cc1ccccc1-n1c(CSC(=N)N)nc2ccccc2c1=O | 4.9% | -11.3% | 20.6µM* | ? | -9.3% | ?
O=C1c2sc3nc4c(c(=O)n3c2C(=O)N1c1ccccc1)CCC4 | 5.3% | -4.9% | 4.11µM* | 6.51µM* | 5.7% | i
CC1CC(C)(C)NC(=S)N1CCCC(=O)N1CCN(c2ccccc2F)CC1 (stereo unspecified) | -16.9% | -13.9% | ? | ? | -2.2% | i
CCCCn1c(N)c(N(CCOC)C(=O)C2CCN(C(=O)c3ccccc3C)CC2)c(=O)[nH]c1=O | 11.8% | 4.3% | 17.4% | 2.7% | 19.8% | i
CC(=O)OC1C(N2CCCCC2)c2c(ccc(/C=C/C(=O)N3CCCCC3)c2O)OC1(C)C (stereo unspecified) | -6.7% | 3.6% | -28.3% | ? | 0.6% | i
